Most compounds without a hit are left out; they make up all but 2.8% or so of the library.
CtBP-E1A blk = CtBP/E1A binding inhibition; AID 651724; AlphaScreen GST-E1A/His-CtBP binding, 1536-well; hits give low values; 340,000 compounds, 0.49% hits; activity change, % (test concentration not listed); in the data active = activity change below about -65%; inconclusive = mostly about -30% to -63%
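AlphaScreen with 125 nM GST-E1A and 125 nM His-CtBP (5X stocks) in Tris pH 8.0, 300 mM NaCl, BSA, Tween 20, TCEP. Compounds preincubated 2 h at 37 deg C, then glutathione donor/nickel acceptor beads added for 1 h at 37 deg C in dark.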
TGFb inhibitor = inhibitors of TGF-b signaling; HepG2 CAGA-GFP TGF-b/SMAD3 reporter, GFP fluorescence, 18 h; TGF-beta stimulated, 500 pg/mL final; Potency, µM (top dose mostly 46.1 µM), usual class: inhibitors; 410,000 compounds, 1.2% hits; AID 588855; also: nearly all actives have a fitted effect of over 65% in size
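HEPG2 CAGA-GFP reporter cells (1000/well, DMEM with 1% FBS) received compounds, then recombinant TGF-beta at 500 pg/mL final for 18 hours at 37 degrees C. Per-cell GFP summed per well was normalised to unstimulated and stimulated DMSO controls before curve fitting.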
Six1-Eya2 inh = blocks human Six1 binding to Eya2. AlphaScreen GST-Six1/His-Eya2 binding, biochemical; hits give low values. activity change, % (no concentration beside the values). 360,000 compounds, 0.56% hits. AID 651725; in the data active = activity change below about -65%; inconclusive = mostly about -30% to -63%
Target sequence (O00167 whole entry, looked up): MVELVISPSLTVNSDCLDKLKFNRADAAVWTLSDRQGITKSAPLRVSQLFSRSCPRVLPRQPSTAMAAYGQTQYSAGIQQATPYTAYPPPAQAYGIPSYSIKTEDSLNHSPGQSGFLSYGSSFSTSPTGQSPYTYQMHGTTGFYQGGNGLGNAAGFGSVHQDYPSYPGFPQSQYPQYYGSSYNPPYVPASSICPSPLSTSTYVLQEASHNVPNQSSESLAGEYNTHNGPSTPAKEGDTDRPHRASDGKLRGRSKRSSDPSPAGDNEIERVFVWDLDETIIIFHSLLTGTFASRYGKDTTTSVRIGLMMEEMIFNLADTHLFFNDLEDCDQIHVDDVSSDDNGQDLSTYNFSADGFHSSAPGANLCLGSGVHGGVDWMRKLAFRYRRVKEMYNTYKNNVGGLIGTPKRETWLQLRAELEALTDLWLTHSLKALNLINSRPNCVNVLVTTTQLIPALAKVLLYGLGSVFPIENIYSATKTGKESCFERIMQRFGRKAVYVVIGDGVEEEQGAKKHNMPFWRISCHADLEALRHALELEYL
Target sequence (Q15475 whole entry, looked up): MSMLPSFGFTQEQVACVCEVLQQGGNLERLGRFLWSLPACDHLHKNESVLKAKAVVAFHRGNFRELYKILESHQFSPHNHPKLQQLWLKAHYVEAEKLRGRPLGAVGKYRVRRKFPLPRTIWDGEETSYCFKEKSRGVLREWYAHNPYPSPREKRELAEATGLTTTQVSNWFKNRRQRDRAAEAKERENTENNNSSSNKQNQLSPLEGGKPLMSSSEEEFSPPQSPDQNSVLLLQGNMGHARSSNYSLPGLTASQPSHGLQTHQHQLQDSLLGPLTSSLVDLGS
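AlphaScreen with GST-Six1 and His-Eya2 (5X mix: 250 nM and 500 nM), glutathione donor and nickel acceptor beads; buffer 50 mM Tris pH 8.0, 300 mM NaCl, 1 mM TCEP; 1 h at 37 C in the dark.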
ATXN viability = reduces viability in counter-screen for ATXN expression inhibitors | AID 651635 | S2 cells (HEK-293 line with an ATXN2-luciferase reporter) viability, CellTiter-Fluor protease fluorescence, 24 h | 400,000 compounds, 0.49% hits | Potency, µM (top dose mostly 56.7 µM), usual class: cytotoxic; also: nearly all actives have a fitted effect of over 40% in size
ATXN2 expr inh = inhibitors of ATXN2 expression; HEK-293 ATXN2-luciferase reporter, luminescence, 24 h; Potency, µM (series often up to 57 µM), hits mostly inhibitors; 360,000 compounds, 0.72% hits; also: nearly all actives have a fitted effect of over 55% in size
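qHTS (up to 57 uM final) was run with 24 h compound exposure of reporter cells at 37 °C. Each well was multiplexed: SteadyGlo luminescence measured ATXN2-luciferase expression after a fluorogenic Gly-Phe-AFC viability readout (25 uM final).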
HepG2 viability = kills HepG2 cells in TGF-b inhibitor counter-screen; HepG2 CAGA-GFP viability, ATP luminescence, 18 h; Potency, µM (titrated, usually from 46.1 µM), actives largely listed as cytotoxic; AID 588856; 410,000 compounds, 0.76% hits
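CellTiter-Glo luminescence gave cytotoxicity after 18 hours at 37 degrees C. The cells were HepG2 CAGA-GFP in 1% FBS DMEM, stimulated with 500 pg/mL TGF-beta after compound addition. %Activity was normalised to no-cell wells (complete cell-killing) and DMSO (no toxicity), and curves were fitted and classified.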
A number is an active result; – = inactive; ? = inconclusive; · = not tested or not shown; ! = not confirmed by another sample. Unless noted, calls follow the shape of the dose curve; as a rule, active = well fitted curve in the direction sought with a large enough effect; inconclusive = small, poorly fitted or top-dose-only effect, or another doubt; inactive = no such curve, though single readings can be large; an effect the other way counts as inactive or inconclusive.

SMILES	CtBP-E1A blk	TGFb inhibitor	Six1-Eya2 inh	ATXN viability	ATXN2 expr inh	HepG2 viability
COCCCNCCOCCOc1ccc(Cl)cc1C(C)(C)C	–	20µM	–	?	?	11µM
O=C(CCn1cncn1)NCC1Cc2cc(-c3ccsc3)cc(Cl)c2O1 (configuration not stated)	·	·	·	–	·	·
CCn1cc(/C=C(\NC(=O)c2cc(OC)c(OC)c(OC)c2)C(=O)N2CCOCC2)c2ccccc21	–	–	–	–	·	–
CCN1CCN(C2=C(NS(=O)(=O)c3ccccc3)C(=O)c3ccccc3C2=O)CC1	·	11.2µM	–	?	·	–
O=C(COCC(=O)Nc1cccc(C(F)(F)F)c1)Nc1cccc(C(F)(F)F)c1	–	–	–	–	–	22.4µM
CCOC1OC(=O)C[C@H]1NC(=O)[C@@H]1CCCN1C(=O)[C@@H](NC(=O)c1ccc(N)c(Cl)c1)C(C)(C)C (some centres not stated)	·	·	·	·	–	·
CCOC(=O)c1ccccc1NC(=O)CSc1nc2ncccc2o1	·	–	·	–	–	2µM
COc1ccc(F)c(F)c1C(=O)c1cnc(NC2CCN(S(C)(=O)=O)CC2)nc1N	·	·	·	·	2.7µM	·
COc1ccc(C(NC(=O)C2CCN(CCOc3ccc(Cl)cc3Cl)CC2)c2ccccn2)cc1 (configuration not stated)	–	?	–	?	?	–
CNC(=O)CN(CCN(CCN(CC(=O)[O-])CC(=O)NC)CC(=O)[O-])CC(=O)[O-].O.[Gd+3]	·	·	·	–	–	·
C/C(=N\Nc1nnc(C)c(=O)[nH]1)C(=O)O	-87.2	–	-89.2	–	–	–
COc1cccc(/C=N/NC(=O)C(C)n2nc(C)c([N+](=O)[O-])c2C)c1O (configuration not stated)	-65.6	–	-89.4	?	25.1µM	–
CS(=O)(=O)c1nc([N+](=O)[O-])nn1CCCc1ccccc1	–	?	–	·	?	–
Cc1nc2c(C(=O)NC(C)c3ccccc3)cnn2c(C)c1Cc1ccccc1 (configuration not stated)	·	–	·	·	·	12.6µM
N#C/C(=C\c1ccc(Cl)cc1)c1nc(-c2cc3c(ccc4ccccc43)oc2=O)cs1	·	?	·	–	–	–
NC(CCc1ccccc1)c1csc(Nc2ccc(C(=O)NCCCO)cn2)n1 (configuration not stated)	-69	–	?	–	–	–
Cc1cc(C)c(Cn2c3ccccc3c3cnn(CC(=O)N4CCCCC4)c(=O)c32)c(C)c1	·	–	·	–	–	–
CC(O)(c1cccc(F)c1)c1nc(-c2ccccc2)cs1 (configuration not stated)	–	–	–	–	–	–
Clc1ccc(C2=Nn3c(nnc3-c3cc(-c4ccccc4)n[nH]3)SC2)cc1	–	?	–	·	?	15.8µM
C/C(=C(\CCO)SS/C(CCO)=C(\C)N(C=O)Cc1cnc(C)nc1N)N(C=O)Cc1cnc(C)nc1N	·	·	·	–	–	·
O=C(NCCc1ccc(F)cc1)Nc1ccc([N+](=O)[O-])cc1	–	?	–	–	–	–
COc1cccc(C(=O)N2CCC(C(=O)Nc3cccc(Cl)c3)CC2)c1	·	–	·	?	–	–
C=C1/C(=C\C=C2/CCC[C@]3(C)[C@@H]([C@H](C)OCCC(C)(C)O)CC[C@@H]23)C[C@@H](O)C[C@@H]1O	·	·	·	–	·	·
CC(=O)N/N=C/c1cc(C(C)(C)C)cc(/C=N/NC(C)=O)c1O	-87.8	–	-76.1	·	?	–
O=C(N/N=C/c1cc(Br)cc(Br)c1O)c1ccncc1	-93	?	-80	–	?	–
SMILES	CtBP-E1A blk	TGFb inhibitor	Six1-Eya2 inh	ATXN viability	ATXN2 expr inh	HepG2 viability
COC(=O)c1c(NC(=O)C(Cl)Cl)sc2c1C(C(=O)OC)CC2 (configuration not stated)	·	11µM	–	–	·	–
O=C(Nc1ccc(F)cc1F)C1CCCN1S(=O)(=O)c1cccc2nsnc12 (configuration not stated)	–	16µM	–	–	–	–
CCCCN(CC)CCCNC(=O)Cn1ncc2c3ccccc3n(Cc3ccccc3F)c2c1=O	·	–	·	?	–	–
CCN1C(=O)C(=Cc2cccc(OC)c2Oc2ccc([N+](=O)[O-])cc2[N+](=O)[O-])SC1=S	–	–	–	13µM	22µM	–
N#Cc1cccc(NC(=O)C2CCN(S(=O)(=O)c3ccc4[nH]c(=O)ccc4c3)CC2)c1	·	–	·	–	–	–
COc1ccc(C)cc1NC(=O)C1CCCN(S(=O)(=O)c2ccc3c(c2)oc(=O)n3C)C1 (configuration not stated)	·	–	·	?	–	–
C/C=C1\COC(C(=O)NCCN2CCOCC2)(C(F)(F)F)C=C1C=C(C)C (configuration not stated)	·	–	·	·	·	–
CS(=O)(=O)c1ccc2nc(NC(=O)c3cccc(NS(=O)(=O)c4ccc(F)c(F)c4)c3)sc2c1	–	17.8µM	–	–	–	–
CCN1C(=O)c2ccccc2Sc2ccc(NC(=O)Nc3cc(C)cc(C)c3)cc21	·	6.31µM	·	·	·	–
O=C(N/N=C/C(Br)=C/c1ccccc1)c1cnccn1	?	–	-81.6	?	–	–
O=C(N[C@H]1CCC(=O)N(CCSc2ccc(Br)cc2)CC1)OCc1ccccc1	–	7.08µM	–	28.2µM	?	–
O=C(NCc1cccnc1)c1ccc(-c2ccc(Cl)cc2)o1	·	?	–	–	·	–
Cn1cc(C(=O)CCl)c2ccccc21	·	13µM	–	·	·	16µM
O=C(Nc1ccccc1N1CCOCC1)c1ccc([N+](=O)[O-])s1	?	11µM	–	?	?	–
O=[N+]([O-])c1ccc(NC(=S)NCCc2ccc(F)cc2)cc1	–	?	–	?	?	13µM
Cn1nnnc1Sc1ncnc2scc(-c3ccsc3)c12	·	13µM	·	?	14µM	–
CCc1nnc(SCc2cccc(Cl)c2)c2cc3sccc3n12	·	·	·	·	·	–
CC(C)NC(=O)C1(C)CSCC(=O)N1C1CCN(Cc2ccccc2)CC1 (configuration not stated)	–	·	–	·	·	·
COCC(=O)Nc1cc(C(=O)N2CCCCC2c2nccn2C)cc2nc(-c3ccccc3)n(C)c12 (configuration not stated)	·	·	·	–	·	·
Cc1nc(-c2ccc(C(F)(F)F)cc2)sc1C(=O)NN	–	–	–	–	16µM	–
Cc1cc(C)n2c(NC3CCCCC3)c(-c3ccccn3)nc2n1	?	·	-78.0	?	–	·
Cc1cc(C)c(NC(=O)CSc2nc(=O)n(Cc3ccco3)c3c2CCC3)c(C)c1	·	?	·	–	–	–
CC(C)CC(N)c1csc(Nc2cc(Oc3ccccc3)ncn2)n1 (configuration not stated)	?	?	–	·	25.1µM	–
Cc1nc(N)sc1-c1csc(Nc2ncccn2)n1	–	–	?	?	–	–
Fc1ccc(Nc2nc(NCc3ccco3)c3ccccc3n2)cc1	·	?	–	11µM	·	18µM
COC(=O)C1=C(C)N(Cc2ccc(C)cc2)C(=O)/C1=C\c1cc(OC)c(OC)c(OC)c1	–	?	–	–	–	16µM
Cc1c(/C=N/NC(=O)COc2ccccc2[N+](=O)[O-])c2ccccc2n1C	·	?	–	–	·	–

Screening data as filed in PubChem BioAssay.
